Data from publication PMC4336329 (PLoS ONE, 2015).
Screen size: about 310,000 compounds; about 14,000 (4.5%) showed an effect of 50% or more. The effect is printed as a negative number. Many of the other results were omitted from the sample, so strong results are more common in it than they were.

The molecules below were run against human ether-à-go-go-related gene (hERG) potassium channel (human, UniProt Q12809) (assay: primary screen, population patch clamp on CHO cells stably expressing hERG; higher = less effect of the substance).
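Also: peak tail current of the secondary pulse compared with the same well before compound.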

Sequence of human ether-à-go-go-related gene (hERG) potassium channel (Q12809 whole entry, looked up): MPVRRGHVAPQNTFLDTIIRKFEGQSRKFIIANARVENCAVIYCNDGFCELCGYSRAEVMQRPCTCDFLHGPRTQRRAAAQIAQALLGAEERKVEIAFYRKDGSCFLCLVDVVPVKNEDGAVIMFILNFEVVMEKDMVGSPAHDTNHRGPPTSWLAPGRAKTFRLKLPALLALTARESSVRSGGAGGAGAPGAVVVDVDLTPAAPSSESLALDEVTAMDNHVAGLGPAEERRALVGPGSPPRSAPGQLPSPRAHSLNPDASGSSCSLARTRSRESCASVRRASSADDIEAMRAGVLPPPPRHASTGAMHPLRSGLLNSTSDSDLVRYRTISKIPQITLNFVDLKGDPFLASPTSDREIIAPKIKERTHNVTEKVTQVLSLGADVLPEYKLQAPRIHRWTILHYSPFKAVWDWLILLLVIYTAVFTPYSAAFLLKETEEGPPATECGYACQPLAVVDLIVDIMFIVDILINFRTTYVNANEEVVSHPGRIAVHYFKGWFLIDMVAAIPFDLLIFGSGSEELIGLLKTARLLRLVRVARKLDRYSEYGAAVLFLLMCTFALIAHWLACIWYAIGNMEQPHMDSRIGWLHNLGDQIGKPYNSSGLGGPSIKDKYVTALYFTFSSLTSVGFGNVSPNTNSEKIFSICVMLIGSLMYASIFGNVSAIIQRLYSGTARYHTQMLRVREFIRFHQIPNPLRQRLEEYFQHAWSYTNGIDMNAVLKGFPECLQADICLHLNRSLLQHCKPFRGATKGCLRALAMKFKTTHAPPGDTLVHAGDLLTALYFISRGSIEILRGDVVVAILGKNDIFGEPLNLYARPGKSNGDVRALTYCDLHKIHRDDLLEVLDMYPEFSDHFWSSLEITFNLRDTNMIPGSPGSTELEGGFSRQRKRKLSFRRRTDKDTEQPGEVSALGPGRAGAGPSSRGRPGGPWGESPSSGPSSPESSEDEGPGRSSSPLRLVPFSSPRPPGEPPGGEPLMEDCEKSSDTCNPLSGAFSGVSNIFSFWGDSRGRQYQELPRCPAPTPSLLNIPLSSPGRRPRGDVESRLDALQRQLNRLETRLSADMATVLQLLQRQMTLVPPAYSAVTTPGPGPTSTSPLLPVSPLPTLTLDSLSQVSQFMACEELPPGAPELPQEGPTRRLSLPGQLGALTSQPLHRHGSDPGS

Compound | hERG current change (%, negative = inhibition) at 10uM
Cl.O=C(c1ccc2c(c1)OCCO2)N1CCN(Cc2ccccc2)CC1 | 2.59%
O=C(Nc1cccc2ncccc12)c1ccc(-c2ccc(Cl)cc2Cl)o1 | -7.06%
CC(C)N(C(=O)CN1CCC(c2nc3ccccc3[nH]2)CC1)C(C)C | -4.13%
COCCn1c(SCC(=O)Nc2ccc(S(N)(=O)=O)cc2)nc2ccccc21 | -32.1%
N#Cc1cccc(S(=O)(=O)N2CCN(c3ccnc4cc(Cl)ccc34)CC2)c1 | -70.7%
O=C(CN1C2CCCC1CC(NC(=O)c1ccccc1)C2)NC1CC1 (stereo not shown) | 26.9%
O=C(NCC1CCCO1)c1ccc2c(=O)n(CCc3ccccc3)c(=O)[nH]c2c1 (stereo not shown) | 7.98%
O=C1NC(=Nc2ccccc2)/C(=C/c2ccco2)S1 | 12.4%
COC(=O)c1c(C)[nH]c(C)c1-c1ccccc1 | -5.37%
CC(C)Oc1ccc(S(=O)(=O)N2CCOCC2)cc1NC(=O)CN1C(=O)NC2(CCCC2)C1=O | -17.8%
Cn1c2ccccc2c2nnc(N/N=C/c3ccc(O)cc3)nc21 | -0.978%
CCCCn1c(N)c(N(CC(C)C)C(=O)c2ccc(-c3ccc(Cl)cc3)o2)c(=O)[nH]c1=O | 1.07%
CCOc1ccc(N/C(SCc2cccc([N+](=O)[O-])c2)=C(/C#N)C(N)=O)cc1 | -59.1%
CC(=O)Nc1ccc(S(=O)(=O)N[C@@H](C)C(=O)Nc2ccc(N3CCOCC3)cc2)cc1 | 15.1%
Cl.c1ccc(Nc2nc(N3CCOCC3)c3ccccc3n2)cc1 | -14.2%
Cc1ccc(C(=O)N/C(=C\c2ccccc2)C(=O)NCc2cccnc2)cc1 | -71.9%
Cc1cc(OCCN2CCCC2)cc(C(C)C)c1.O=C(O)C(=O)O | -0.795%
O=C(N/N=C/C=C/c1ccccc1)c1n[nH]c2c1CCC2 | 9.22%
COCc1ccc(CN2CCC(n3nccc3NC(=O)CCCc3ccccc3)CC2)o1 | 21.5%
Cc1nc2cc(-c3ccccc3)nn2c(C)c1CCC(=O)NC(C)c1ccc2c(c1)OCCO2 (stereo not shown) | -50.8%

Compound | hERG current change (%, negative = inhibition) at 10uM
CS(=O)Cc1cc(Oc2ccccc2)nc(-c2ccncc2)n1 (stereo not shown) | -16.5%
COc1ccc(-c2nn(-c3ccccc3)cc2/C=N/NC(=O)c2ccc(Br)o2)cc1 | -0.138%
O=C(CCNC(=O)c1ccc([N+](=O)[O-])cc1)Nc1ccccc1N1CCCC1 | -34.6%
C[C@@H]1NC(=O)c2cc([N+](=O)[O-])cc(I)c2NCCCC[C@@H](C(N)=O)NC(=O)[C@H](CCC(=O)O)NC1=O | -9.34%
Cc1cc(NS(=O)(=O)c2ccc(NC(=O)CSc3nnc(-c4ccco4)n3C)cc2)nc(C)n1 | 5.75%
CCCCOc1ccc(C(O)(CCN2CCOCC2)c2ccccc2)cc1.Cl (stereo not shown) | -21.7%
CCN1CCN(c2nc(-c3ccccc3Cl)nc3ccccc23)CC1.Cl | -69.9%
C=CCc1cccc(CNc2nc3ccccc3n2CCN2CCOCC2)c1O | -6.61%
CCOC(=O)C1(CC2CC2)CCN(C(=O)c2cc(OC)nc3ccccc23)CC1 | -12.9%
COc1ccc(N(CC(=O)N2c3ccccc3CC2C)S(=O)(=O)c2c(C)nn(C)c2C)cc1 (stereo not shown) | -25.9%
Cc1ccc2nc(NC(=O)CSCC(=O)OCC(=O)c3ccc(Br)cc3)sc2c1 | 16.5%
COc1ccc(NC(=O)Nc2cccc(Cl)c2Cl)c(OC)n1 | 3.16%
CN1CCN(c2ccc(S(=O)(=O)N3CCCCC3)cc2NC(=O)CCc2ccccc2)CC1 | -53.3%
O=C(c1cc(C(=O)N2CCN(c3ccc(F)cc3)CC2)cc([N+](=O)[O-])c1)N1CCN(c2ccc(F)cc2)CC1 | -26.2%
Cc1ccc(C)c(N2CCN(C(=O)c3ccc4nsnc4c3)CC2)c1 | -1.44%
COCCNc1ccc(-c2n[nH]c(=O)c3ccccc23)cc1[N+](=O)[O-] | 9.51%
COC(=O)c1ccccc1NC(=O)N1CCN(C/C=C/c2ccccc2)CC1 | -45.1%
CCOC(=O)Cc1csc(NC(=O)CN2CCOCC2)n1 | 14.1%
COc1cc(NC(=O)CSc2nnc3n2C(C)(C)Cc2ccccc2-3)cc(OC)c1 | 10%
Cc1nc2cc(C(F)(F)F)ccc2n1C1CCN(Cc2nnnn2CCc2ccccc2)CC1 | -68.4%

Compound | hERG current change (%, negative = inhibition) at 10uM
COc1ccc(C2c3ccc(O)cc3Oc3ncn4nc(-c5ccncc5)nc4c32)cc1OC (stereo not shown) | 5.39%
CCOC(=O)c1[nH]c2ccc(OC)cc2c1N=CN(C)C | -7.13%
Cc1nn(C(C)C)c(C)c1CN1CCCC(C(=O)c2cccc(OC(C)C)c2)C1 (stereo not shown) | -39.6%
O=Cc1c[nH]c2ccc(C(=O)c3ccccc3)cc12 | 3.97%
C=CCn1c(=O)c2c(nc3n2CC(C)CN3CCc2ccccc2)n(C)c1=O (stereo not shown) | -72%
O=C(O)CNC(=S)N(Cc1ccccc1F)C1CCCCC1 | 0.581%
CCC(C)n1c(=S)[nH]c2ccccc2c1=O (stereo not shown) | -0.621%
COC(=O)c1ccc(NC(=O)C[n+]2ccccc2)cc1.[Cl-] | 11.9%
CCN1CCN(C(=O)CS(=O)Cc2nc(-c3cccc(C)c3)oc2C)CC1 (stereo not shown) | 3.36%
Oc1ccc(Cl)cc1CNCc1ccc(Cl)cc1 | -3.68%
O=C(NCc1ccccn1)c1ccc(OC2CCN(Cc3ccccc3)CC2)cc1 | -10.2%
O=C(CCC(=O)Nc1ccc(F)cc1)N/N=C/c1cccnc1 | 17.8%
COc1ccccc1CC(=O)N1CCN(c2ccccc2)CC1 | 9.19%
CCC(C)c1ccc(NC(=S)NC2CCN(Cc3ccccc3)CC2)cc1 (stereo not shown) | -61.8%
CCCCn1c(O)c(C(CC)=NCCCn2ccnc2)c(=O)[nH]c1=O | -43.3%
O=C(NCc1ccccc1F)C1CCCN(c2cnccn2)C1 (stereo not shown) | 13.4%
O=C(O)/C=C/c1cnc2ccccc2c1 | 19.1%
CCCCn1c(O)c(C(CC)=NCCN2CCCCC2)c(=O)[nH]c1=O | -53.6%
